From the supplement of paper PMC6555819

Columns and labels:
Test in all cases: PBM binding z-score (relative to random genomic background probes); higher = stronger binding; sequences stand for … in GC…GCGATTGACAGCGTAGAATGAAGG
[1] = test system: PPARg:RXRa DBDmut IVT, anti-RXR (DBD mutation: RXRa K156A/R161A, NR concentration 270 nM, RXRa partner concentration 90 nM)
Method in brief: (§1)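 Ligand-free nuclear receptor dimers were applied to custom Agilent 4×180K protein-binding microarrays whose double-stranded probes carried direct-repeat seeds, single-nucleotide variants, half-site ablations and random human genomic background sequences in 34-nt variable regions. Incubation lasted 1 h. Binding z-scores were computed against the random background probes from regression-normalized fluorescence.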

[2] = test system: PPARg:RXRa IVT, anti-PPARg (NR concentration 270 nM, RXRa partner concentration 90 nM)
Method in brief: as §1

[3] = test system: PPARg DBDmut:RXRa IVT, anti-PPARg (DBD mutation: PPARg1 K132A/R137A, NR concentration 270 nM, RXRa partner concentration 90 nM)
Method in brief: as §1

[4] = test system: PPARg DBDmut IVT, anti-PPARg (DBD mutation: PPARg1 K132A/R137A, NR concentration 270 nM)
Method in brief: as §1

[5] = test system: PPARg homodimer (NR concentration 180 nM)
Method in brief: as §1

[6] = test system: PXR homodimer (NR concentration 270 nM)
Method in brief: as §1

[7] = test system: RARa:RXR (NR concentration 270 nM, RXRa partner concentration 90 nM)
Method in brief: as §1

[8] = test system: RARa homodimer (NR concentration 270 nM)
Method in brief: as §1

[9] = test system: RARb:RXRa (NR concentration 270 nM, RXRa partner concentration 90 nM)
Method in brief: as §1

[10] = test system: RARb homodimer (NR concentration 270 nM)
Method in brief: as §1

[11] = test system: RARg:RXRa (NR concentration 270 nM, RXRa partner concentration 90 nM)
Method in brief: as §1

[12] = test system: RARg homodimer (NR concentration 270 nM)
Method in brief: as §1

[13] = test system: RXRa DBDmut IVT, anti-RXR (DBD mutation: RXRa K156A/R161A, NR concentration 90 nM)
Method in brief: as §1

[14] = test system: RXRa homodimer (NR concentration 180 nM)
Method in brief: as §1

[15] = test system: THRa:RXRa (NR concentration 90 nM, RXRa partner concentration 90 nM)
Method in brief: as §1

[16] = test system: THRa homodimer (NR concentration 90 nM)
Method in brief: as §1

[17] = test system: VDR homodimer (NR concentration 270 nM)
Method in brief: as §1

[18] = test system: PXR:RXRa (NR concentration 270 nM, RXRa partner concentration 90 nM)
Method in brief: as §1

[19] = test system: VDR:RXRa (NR concentration 270 nM, RXRa partner concentration 90 nM)
Method in brief: as §1

| Sequence | PBM binding z-score [1] | PBM binding z-score [2] | PBM binding z-score [3] | PBM binding z-score [4] | PBM binding z-score [5] | PBM binding z-score [6] | PBM binding z-score [7] | PBM binding z-score [8] | PBM binding z-score [9] | PBM binding z-score [10] | PBM binding z-score [11] | PBM binding z-score [12] | PBM binding z-score [13] | PBM binding z-score [14] | PBM binding z-score [15] | PBM binding z-score [16] | PBM binding z-score [17] | PBM binding z-score [18] | PBM binding z-score [19] |
| --- | --- | --- | --- | --- | --- | --- | --- | --- | --- | --- | --- | --- | --- | --- | --- | --- | --- | --- | --- |
| CAATCTAGGTCACAGAGGTCAAAGTCCGTGCGTA | 9.1 | 9.25 | 7.18 | 5.24 | 7.14 | 11.9 | 7.89 | 3.61 | 5.46 | 5.7 | 7.55 | 7.82 | 3.44 | 8.19 | 4.8 | 3.43 | 7.51 | – | – |
| TCTTGTAGGTCAAAGGTTAAGAAAGCCGAAGCCT | 7.87 | 8.59 | 1.61 | 1.68 | 3.23 | 0.389 | – | 0.512 | 5.12 | 3.84 | 7.23 | 5.61 | 1.98 | – | 3.76 | 0.452 | 0.881 | 5.44 | – |
| TAGCCTAGGTCATTCAGGGGTCAGTATAGAAAGC | 2.45 | 3.97 | 1.25 | 0.527 | 9.82 | 1.35 | – | 2.26 | 4.81 | 5.2 | – | 6.28 | 2.75 | 5.8 | 4.22 | 2.13 | 4.47 | 5.72 | 6.03 |
| GATACAGGGTCAGCTAGAGGTCAGAGTATGGAAA | 1.65 | 3.52 | 0.365 | -0.0888 | 6.51 | 1.34 | – | 1.59 | 5.32 | 5.26 | – | 7.07 | 1.95 | 7.42 | 4.49 | 1.85 | 3.45 | 5.99 | – |
| GCTAGTAGGTCAGTAAAAGGTCACACACCGGTCG | 7.2 | 7.29 | 3.2 | 3.78 | 6.95 | 1.43 | – | 2.9 | 5.4 | 6.06 | – | 7.14 | 0.784 | 6.4 | 4.27 | 1.97 | 2.37 | 5.97 | – |
| CGTCTAAGTTCAAGGTAACGTAACAGAAAGCAGC | 0.796 | 1.09 | 0.251 | 0.258 | 1.64 | 2.9 | 2.09 | 0.625 | 3.79 | 2.51 | 3.53 | 4.06 | 4.62 | 2.82 | 3.09 | 2.02 | 3.41 | – | – |
| GATACAAGGTCAGCTAGAGGCCAGAGTATGGAAA | 2.56 | 3.25 | 0.75 | 0.155 | 3.37 | 0.19 | 4.64 | 1.06 | 5.05 | 3.93 | 6.83 | 6.32 | 2.06 | 4.28 | 3.44 | 1.18 | 1.09 | – | 3.19 |
| AATACAGGGTCGCTAGGCCAGAGTAGGTACGAAT | 0.129 | 1.16 | 0.521 | -0.263 | 0.213 | -0.199 | 0.9 | 0.178 | 1.49 | 0.921 | 1.37 | 1.37 | 0.47 | 1.52 | 1.09 | 0.0627 | 0.727 | – | 0.828 |
| ACTATCAGGCCAAGGGTCACTCAAGATTAGTCCG | 1.26 | 3.82 | 0.909 | 0.584 | 3.28 | 0.337 | 4.42 | 1.45 | 3.72 | 3.89 | 4.3 | 3.73 | 1.23 | 4.05 | 3.35 | 0.937 | 1.45 | – | 3.13 |
| AGTCAAAGTTCTTCTAGGTAACGTAAGATATGCT | 0.515 | 1.89 | 0.999 | 1.12 | 0.188 | 0.42 | 0.106 | 0.636 | 0.948 | 0.172 | 0.404 | 0.586 | 1.41 | -0.133 | 1.71 | 0.292 | 0.746 | – | 0.489 |
| CCTAGTTGGTCAAGGTAACACACGCTATAGGTAC | 1.65 | 1.92 | 0.633 | 0.573 | 1.25 | 0.51 | 0.946 | 1.13 | 1.26 | 1.22 | 0.88 | 1.36 | 0.599 | 0.724 | 1.85 | 1.57 | 0.864 | – | – |
| ATCGAAAGGTCGTCGAGGTGAGTATACACCGTTT | 0.528 | 2.3 | 0.899 | 0.213 | 1.6 | 1.15 | 3.81 | 0.174 | 3.89 | 3.07 | 4.59 | 4.35 | 1.72 | 5.2 | 3.83 | 0.955 | 2.41 | – | 5.7 |
| CTCGAAAGGTCGTGCTCAGGTGAGTACACCAAAC | 1.21 | 2.09 | 1.56 | 1.04 | 2.94 | 0.541 | 4.67 | 0.374 | 4.05 | 2.93 | 5.5 | 4.41 | 2.36 | 5.63 | 4.01 | 1.21 | 2.52 | – | 3.6 |
| GATAAAGGGTCAGCTAGAGGCCAGAGTATGGAAA | 2.27 | 2.89 | 0.542 | -0.0188 | 3.27 | -0.0592 | 4.78 | 1.02 | 5.21 | 4.46 | 7.34 | 6.77 | 1.54 | 5.05 | 3.06 | -0.108 | 0.772 | – | – |
| CCTAGTTGGTCAGGAGGTCACATACCGGATATGA | 1.64 | 3.39 | 0.476 | 0.388 | 2.7 | 1.16 | 3.9 | 2.01 | 3.37 | 4.17 | 4.57 | 3.85 | 0.947 | 3.92 | 3.32 | 2.13 | 2.4 | – | – |
| TAGCCAAGGTCAGATCGGGCCAGTATACGCTATA | 0.246 | 1.81 | 0.476 | -0.254 | 1.38 | -0.349 | 2.61 | -0.193 | 4.3 | 3.41 | 4.59 | 5.1 | 1.75 | 3.58 | 4.32 | 1.09 | 1.11 | – | – |
| TCTTATAGATCAATAGAGGTTAAGAAAGTGCGCT | 1.88 | 0.653 | 0.623 | 0.528 | 1.11 | 0.488 | 1.99 | 0.901 | 1.03 | 1.22 | 1.04 | 0.633 | 0.906 | 1.75 | 2.49 | 0.125 | 0.336 | – | – |
| AGTGAAAGTTCAGGACGAGGTAACGTAAAGCACG | -0.565 | 1.36 | 0.759 | 0.589 | 1.57 | 1.41 | 2.9 | 0.544 | 4.14 | 3.13 | 4.55 | 4.38 | 2.84 | 2.54 | 3.93 | 1.95 | 2.34 | – | – |
| CGTCTAAGGTCAAAGGTCAGTGAAGAGATGACGG | 4.71 | 5.84 | 0.729 | 0.828 | 5.87 | 2.61 | 8.98 | 4 | 6.07 | 5.44 | 8.98 | 8.65 | 4.46 | 10.7 | 5.01 | 4.1 | 3.65 | – | – |
| CCTTACGGGCCACGAGGTTATAGCACGACGAGCG | 0.97 | 1.16 | -0.462 | -1.1 | 0.126 | -0.12 | 1.06 | -0.0676 | 1.15 | 1.17 | 1.33 | 1.07 | -0.516 | 1.28 | 1.25 | 0.458 | 0.543 | – | – |
| CGTCCAAGGTCAAGGGCAGTGAAAGAGACTCGAA | 2.83 | 4 | 0.426 | -0.438 | 1.82 | 0.609 | 3.82 | 1.15 | 5.64 | 4.22 | 5.8 | 6.3 | 3.02 | 5 | 3.87 | 2.22 | 1.92 | – | – |
| CGTCCAAGGTCATAGGAGTTCAGTGAAGACAGAT | 3.09 | 4 | 1.39 | 0.8 | 5.14 | 10.9 | 5.59 | 2.08 | 5.31 | 4.79 | 6.25 | 6.57 | 4.22 | 6.23 | 4.71 | 2.7 | 5.97 | – | – |
| GATACAGGGGCAAGGCCAGAGTACGCGTATTGAT | 0.794 | 0.691 | -0.76 | -0.28 | 0.334 | 0.0474 | 0.0151 | -0.216 | 1.65 | 1.19 | 0.895 | 1.33 | 0.352 | 0.544 | 0.311 | -0.32 | 0.636 | – | – |
| ATCGAAAGGTCGAAGGTGAGTCTACCCACCCGAA | 0.133 | 2.34 | 0.449 | 0.43 | 1.56 | 0.264 | 4.57 | -0.143 | 3.74 | 2.48 | 4.41 | 3.67 | 0.805 | 5.11 | 2.24 | -0.0307 | 0.891 | – | – |
| ATCGAAAGGGCGTGAGGTGAGTATACAGAAAGGC | -0.47 | 1.02 | 0.673 | 0.814 | 0.257 | 0.256 | 1.08 | 0.276 | 1.89 | 1.44 | 1.47 | 1.36 | -0.0845 | 1.17 | 2.12 | 1.08 | 0.15 | – | – |
| GGAACGAGGGCATTCGAGTTGATAGCATGGCGAT | 2.91 | 2.18 | -0.045 | 0.402 | -0.267 | 1.45 | 0.423 | -0.292 | 1.73 | 0.687 | 0.932 | 1.3 | 3.13 | 0.756 | 3.03 | -0.775 | 2.78 | – | – |
| CCTTACAGGTCAAGGTTATAGCACGGGTGGTACG | 3.89 | 4.19 | 0.977 | 0.925 | 3.36 | 0.575 | 4.39 | 1.94 | 4.65 | 3.78 | 5.27 | 5.53 | 1.83 | 4.72 | 3.18 | 1.33 | 1.73 | – | – |
